Test results taken from PubChem BioAssay AID463173 (ICCB-Longwood Screening Facility, Harvard Medical School, 2010).
In all, about 52,000 compounds went through this assay and about 4,300 (8.3%) were called active. Rule as the data show it: active = survival mostly below about 52% (no sharp cut-off); inactive = mostly above about 56%. The list comes from a sample in which actives are over-represented; it also holds similar structures and randomly drawn compounds.

system: DeltatarO mutant; experiment: growth inhibition of S. aureus wild type versus tarO mutant, primary screen, teichoic acid synthesis inhibitors, RN4220, OD600 (AID 463173); conditions: OD600, 18 h, stronger effect = lower value, screened at 18.75 µg/mL (by protocol)

Row | SMILES | survival
1 | COc1ccc(CCNC(=O)CN2C(=O)COc3ccc(C)cc32)cc1OC | 45% (active)
2 | COc1ccccc1NC(=O)c1cc2c([nH]c1=O)CC(C)(C)CC2=O | 90% (inactive)
3 | O=C(O)c1ccc(Nc2nc3ccccc3c3nncn23)cc1 | 95% (inactive)
4 | O=C(COc1ccc(Cl)cc1)Nc1ccc(-c2nc3ccccc3s2)c(O)c1 | 68% (inactive)
5 | CCNC(=O)Nc1ccc2nc(C)n(Cc3cccc(Cl)c3)c(=O)c2c1 | 104% (inactive)
6 | COc1ccc(CNC(=O)c2cc3c(=O)n(Cc4cccnc4)ccc3nc2C)cc1 | 37% (active)
7 | O=C(Nc1ccc(F)cc1)C1CCN(S(=O)(=O)c2ccc3c(c2)CCCN3C(=O)C2CCC2)CC1 | 73% (inactive)
8 | CS(=O)(=O)c1ncc(Cl)c(C(=O)Nc2c(C(=O)Nc3ccccc3)oc3ccccc23)n1 | 55% (inactive)
9 | CCCCN1CC(c2nc3ccccc3n2CCCCOc2ccc(C)c(C)c2)CC1=O (configuration not stated) | 20% (active)
10 | CCOc1ccc(CNC(=O)c2cc3oc4ccccc4c3n2C)cc1 | 95% (inactive)
11 | O=C1/C(=C/c2ccccc2O)CC/C1=C\c1ccccc1O | 55% (active)
12 | Cc1ccc(CNC(=O)C2CCCN(c3nn4cc(-c5ccc(C)cc5)nc4s3)C2)cc1 (configuration not stated) | 93% (inactive)
13 | Cc1ccc(F)cc1NC(=O)CSc1nc(-c2cccs2)cc(C(F)(F)F)n1 | 68% (inactive)
14 | CC1CCc2c(sc(NC(=S)NC(=O)c3ccn(C)n3)c2C(N)=O)C1 (configuration not stated) | 99% (inactive)
15 | O=C(Nc1nc2n(n1)C(c1ccccc1)C=C(c1ccc(Cl)cc1)N2)c1ccco1 (configuration not stated) | 42% (inactive)
16 | COC(=O)c1cc2occc2n1Cc1nc(-c2ccc(C)cc2)oc1C | 69% (inactive)
17 | COc1cc(C(=O)N(Cc2ccc(C(C)C)cc2)C2CCS(=O)(=O)C2)cc(OC)c1OC (configuration not stated) | 46% (active)
18 | Cc1ccc(CNC(=O)c2ccc3c(c2)N(Cc2cccc(Cl)c2)C(=O)CS3)cc1 | 40% (active)
19 | CC1=C(C(=O)Nc2ccccc2C)C(c2ccncc2)n2nc(SCc3ccccc3Cl)nc2N1 (configuration not stated) | 62% (inactive)
20 | CCOCCc1nnc(NC(=O)C(=O)c2cc(C)n(-c3ccc(Cl)cc3)c2C)s1 | 60% (inactive)
21 | Cc1ccccc1C(=O)Nc1sc2c(c1C(=O)N1CCCCC1)CCC(C(C)(C)C)C2 (configuration not stated) | -2% (active)

Row | SMILES | survival
22 | O=c1c2nncn2ccn1-c1ccc(F)c(F)c1 | 90% (inactive)
23 | Cc1ccc(-c2nc3ccccc3[nH]2)cc1NC(=O)COc1ccccc1[N+](=O)[O-] | 60% (inactive)
24 | O=S(=O)(NCCc1ccc(Cl)cc1)c1ccc(N2CCCCS2(=O)=O)cc1 | 93% (inactive)
25 | CCc1ccc(C(c2ccccc2)c2c[nH]c3ccc(C)cc23)s1 (configuration not stated) | 69% (inactive)
26 | COc1ccc(NC(=O)C2=C(C)C(=O)OC23CCN(C(C)C)CC3)cc1Cl | 83% (inactive)
27 | CC(=O)Oc1ccc(Nc2nc3nonc3nc2Nc2ccccc2)cc1 | 83% (inactive)
28 | Cc1cccn2c(Nc3ccccc3)c(-c3cccs3)nc12 | 89% (inactive)
29 | CC(C)c1ccc2oc(-c3ccc(Cl)c(NC(=O)Cc4ccccc4)c3)nc2c1 | 116% (inactive)
30 | Cn1c(N2CCN(S(=O)(=O)c3ccc(Cl)cc3)CC2)nc2ccccc21 | 83% (inactive)
31 | CCOC(=O)c1cnc2ccccc2c1Nc1ccc(N2CCOCC2)cc1 | 63% (inactive)
32 | CN(Cc1ccc(F)cc1)S(=O)(=O)c1nnc(NC(=O)c2ccccc2Cl)s1 | 85% (inactive)
33 | Cc1ccc(-c2cc(C(=O)N3CCCC3)no2)cc1 | 98% (inactive)
34 | O=C(NC1CC(=O)N(c2ccccc2)C1)c1ccc(S(=O)(=O)N2CCCC2)cc1 (configuration not stated) | 128% (inactive)
35 | CCn1ccc2cc(S(=O)(=O)N3CCCN(C(=O)Nc4ccccc4OC)CC3)ccc21 | 80% (inactive)
36 | O=C(c1ccc(-c2cccc(C(F)(F)F)c2)o1)N1CCOCC1 | 84% (inactive)
37 | CCOc1ccc(-n2cc(-c3ccccc3)c3c(NC4CCCC4)ncnc32)cc1 | 104% (inactive)
38 | CCCCOc1ccc(S(=O)(=O)NCc2csc(-c3ccc(OC)cc3)n2)cc1 | 88% (inactive)
39 | COC(=O)CN1C(=O)CSc2ccc(S(=O)(=O)Nc3cccc(Br)c3)cc21 | 37% (active)
40 | CCOC(=O)c1ccc(NC(=O)Cc2coc3cc(C)cc(C)c23)cc1 | 60% (inactive)
41 | COc1cc(OC)c(N(C)C(=O)c2cc3c(s2)-c2ccccc2OC3)cc1Cl | 60% (inactive)
42 | COc1ccc(N2CCN(CC(O)COc3ccc(C)cc3C)CC2)cc1 (configuration not stated) | 98% (inactive)

Row | SMILES | survival
43 | COC(=O)C12CC3CC(CC(C(=O)OC)(C1)C3=O)C2=O | 116% (inactive)
44 | Cc1cccc(CN2C(=O)c3ccccc3S(=O)(=O)c3ccc(C(=O)OCC4CCCO4)cc32)c1 (configuration not stated) | 90% (inactive)
45 | COc1ccc(-c2noc(CC(=O)N(C)c3ccccc3F)n2)cc1 | 87% (inactive)
46 | O=C(CN1C(=O)COc2ccc(S(=O)(=O)NC3CCCC3)cc21)NCc1ccccc1Cl | 80% (inactive)
47 | CCCCn1c(CNC(=O)C23CC4CC(CC(C4)C2)C3)nnc1SCC(=O)Nc1ccc(F)cc1 | 54% (active)
48 | Cc1cc(C)c(Cn2c(=O)n(Cc3ccccc3)c(=O)c3c(C)c(C)sc32)c(C)c1 | 49% (inactive)
49 | O=C(Nc1ccccc1C(F)(F)F)N1CCN(c2ccc3nnc(-c4ccc(F)cc4)n3n2)CC1 | 58% (inactive)
50 | CCOC(=O)CCc1c(C)nc2cc(-c3cc(OC)cc(OC)c3)[nH]n2c1=O | 90% (inactive)
51 | CCOc1ccc(C(=O)N2CC(=O)Nc3ccc(F)cc3C2c2ccc(F)cc2)cc1 (configuration not stated) | 148% (inactive)
52 | CN(C)c1ccc(C(CNS(=O)(=O)c2ccc(Cl)cc2)N2CCCC2)cc1 (configuration not stated) | 0% (active)
53 | Cc1ccc(NC(=O)CSc2nc(C)c(Cc3ccccc3)c(=O)[nH]2)cc1C | 84% (inactive)
54 | O=C(Cn1c(=O)nc(-c2ccccc2)c2ccccc21)NCCc1ccc(Cl)cc1 | 70% (inactive)
55 | COc1ccc2nc(NC(=O)c3nc(S(=O)(=O)Cc4cccc(C)c4)ncc3Cl)sc2c1 | 49% (inactive)
56 | Cc1cccc(NC(=O)CSc2ncc3c(n2)-c2ccccc2N(Cc2ccc(F)cc2)S3(=O)=O)c1C | 68% (inactive)
57 | O=C(O)c1ccccc1SC1CC(=O)N(Cc2ccccc2)C1=O (configuration not stated) | 81% (inactive)
58 | O=C(CCSCc1cnn(-c2ccccc2)c1-n1cccc1)NCc1ccccc1Cl | 54% (active)
59 | CCOc1ccc(CNC(=O)c2nn(-c3ccc(OC)cc3)c(=O)c3c2c2ccccc2n3C)cc1 | 101% (inactive)
60 | COc1ccc(-n2c(SCC(=O)Nc3nnc(C)s3)nc3c([nH]c4ccccc43)c2=O)cc1 | 83% (inactive)
61 | CN(C)c1ccc(CNC(=O)CN2C(=O)CCn3nc(-c4cn(C)c5ccccc45)cc32)cc1 | 54% (inactive)
62 | COc1ccc(OC)c(CNC(=O)CCc2c(C)nc3c(c2C)c(=O)n(C)c(=O)n3C)c1 | 89% (inactive)
